The source made the active and inactive calls. The rule behind the calls is not given here.
target: Pantothenate synthetase (Mycobacterium tuberculosis (strain ATCC 25618 / H37Rv)) (UniProt P9WIL5); experiment: Recombinant Mtb pantothenate synthetase (PanC) inhibitors, coupled enzyme, confirmatory (AID 375); details: coupled enzyme assay; at 10 µM, active compounds read high;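 note: 0% = full reaction with vehicle and 100% = no enzyme background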
Sequence (P9WIL5 whole entry, looked up): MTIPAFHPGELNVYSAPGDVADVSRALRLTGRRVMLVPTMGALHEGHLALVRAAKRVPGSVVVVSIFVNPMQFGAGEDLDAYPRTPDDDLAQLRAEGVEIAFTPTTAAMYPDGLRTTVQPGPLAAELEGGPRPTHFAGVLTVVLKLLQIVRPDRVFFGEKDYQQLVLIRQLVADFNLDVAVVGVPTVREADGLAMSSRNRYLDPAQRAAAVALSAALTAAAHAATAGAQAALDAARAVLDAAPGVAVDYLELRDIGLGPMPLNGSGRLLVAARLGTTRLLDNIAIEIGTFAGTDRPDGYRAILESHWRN

Compound | inhibition
O=C(c1cccc2ccccc12)N1CCC(N2CCN(c3ccccc3)CC2)CC1 | 0% (inactive)
COC(=O)c1ccnc(/C=N/O)c1 | 6% (inactive)
Cc1nonc1NC(=O)c1ccccc1Br | 1% (inactive)
COc1cccc2c(=O)c3c(cnn3C)n(C)c12 | 0% (inactive)
CCCc1cc(-c2n[nH]c(C)c2-c2ccc(C(=O)OCC)o2)c(O)cc1O | 6% (inactive)
CCOC(=O)N1CCC(N(C(=O)Nc2ccc(Cl)c(Cl)c2)C(C)CC)CC1 (configuration not stated) | 4% (inactive)
Nc1nnc(SCC(=O)N2CCc3ccccc32)n1-c1ccccc1 | 1% (inactive)
Cc1cccc(-n2ncc3c(N)ncnc32)c1 | 3% (inactive)
O=C(Cc1cccs1)Nc1ccccc1NC(=O)Cc1cccs1 | 0% (inactive)
COc1ccccc1C(=O)NCC(c1cccnc1)N(C)C (configuration not stated) | 0% (inactive)
CCCN1C(=O)c2cc(C(=O)O)ccc2C1O (configuration not stated) | 0% (inactive)
O=C(Nc1ccncc1)C1c2ccccc2Oc2ccccc21 | 0% (inactive)
O=C(Nc1ccc(SC(F)F)cc1)c1ccc2nccnc2c1 | 0% (inactive)
Cc1nc2ccccn2c1/C(O)=C1\C(=O)C(=O)N(CCN2CCOCC2)C1c1cccs1 (configuration not stated) | 0% (inactive)
Cc1[nH]c2c(C)cccc2c(=O)c1Br | 0% (inactive)
COC(=O)c1sc(S(=O)(=O)N2CCN(c3ccccc3)CC2)c(C(=O)OC)c1C | 10% (inactive)
Cc1cc(NC(=O)COc2ncnc3sc(C)c(C)c23)no1 | 0% (inactive)
CCOc1ncccc1C(=O)Nc1ccc2c(C)cc(=O)oc2c1 | 7% (inactive)
O=C(Nc1ccc2snnc2c1)N1CCN(c2ccccc2)CC1 | 0% (inactive)
Cc1oc(-c2ccc(Cl)cc2)nc1CS(=O)CC(=O)NCCCN(C)C1CCCCC1 (configuration not stated) | 0% (inactive)
Cc1ccc(-c2noc(CCC(=O)NCC3CCN(Cc4cccc(C)c4)CC3)n2)cc1 | 8% (inactive)
O=C1N(CCCCN2C(=O)C3(OCCO3)c3ccccc32)c2ccccc2C12OCCO2 | 0% (inactive)
